The campaign covered roughly 48,000 compounds. About 13,000 (27%) showed an effect of 50% or more. This is one part of the list.
test system: Wolbachia pipientis; experiment: Anti-Wolbachia Cell-Based Screen; type: functional; set-up: scale not given: in the data most compounds retested in dose-response had high values; conditions: 5 µM

Structure (SMILES)	Percent Effect
Cc1cnn(CC2CCCCN2Cc2nnc(-c3ccco3)o2)c1 (centres undefined)	2.932%
CCc1ncc(C(=O)N2CCOCC2c2c(C)n[nH]c2C)s1 (centres undefined)	6.424%
OC(CN(Cc1ccccc1)Cc1cscn1)c1ccco1 (centres undefined)	18.92%
CC(C)[C@H]1COC(=O)N1Cc1noc(-c2ccccc2)n1	-3.7%
CCN1CCN(C(=O)c2nc(C)n(-c3ccccc3Cl)n2)CC1	7.919%
Cc1nc(NC2CCS(=O)(=O)CC2)cc(C2CCCNC2)n1 (centres undefined)	5.772%
Cn1ccc2ccc(C(=O)N3CCC[C@H]3C(=O)N3CCOCC3)cc21	12.68%
Cc1c(C(=O)N2CC(=O)N(C)C2)nnn1-c1cccc2cccnc12	-0.5272%
NC(=O)C(NC(=O)COC1CCCCC1)c1ccccc1 (centres undefined)	-9.016%
CC(C)N1CCC(CC(=O)NC(C(=O)O)c2cccc(F)c2)CC1 (centres undefined)	-7.789%
CN1CC(c2ccccc2)CC2(CCN(C(=O)c3cccnn3)CC2)C1 (centres undefined)	0.4144%
COc1ccccc1CN1CCCC2(Cc3ccccc3CNC2=O)C1 (centres undefined)	121.9%
CC(NC(=O)NCCc1ccc(Cl)s1)c1ccccn1 (centres undefined)	158%
Cc1nccn1C1CCCN(C(=O)c2ccnc(-n3ccnc3)c2)C1 (centres undefined)	102.3%
Cc1nc(N2CCOCC2)nc2c1COCC21CCN(CC2CC2)C1.O=C(O)C(F)(F)F (centres undefined)	1.071%
c1cc(CN2CCCC3(CCN(CC4CCCO4)CC3)C2)n[nH]1 (centres undefined)	86.72%
CCOCC(=O)N1CCC2(CC1)CN(Cc1cccnc1)C(=O)CO2	106.9%
Cc1cnn(C2CN(CC(=O)N(C)Cc3ccc(C)o3)C2)c1	-130.6%
COCc1cc(CC2(NC3CCN(C)CC3)COC2)no1	4.63%
Cc1nonc1NC(=O)C1SCCc2ccccc21 (centres undefined)	-22.17%
CC(C)c1nnc2n1CCN(CCC(=O)Nc1sccc1C#N)C2	103.7%
Cc1nc(CNC(=O)Nc2ccc3c(c2)CCCN3C)sc1C	18.83%
CN(C)S(=O)(=O)N(C)C(c1cccc(F)c1)c1ccccn1 (centres undefined)	51.58%
Cc1ccoc1C(=O)N1CC[C@@]2(C[C@H](NS(C)(=O)=O)CCO2)C1	-10.72%
CCn1cnnc1C1CCN(C(=O)c2cc(OC)ccc2OC)CC1	101%
CS(=O)(=O)NC1CCN(C(=O)c2[nH]c3ccc(Cl)cc3c2Cl)CC1	24.08%

Structure (SMILES)	Percent Effect
O=C(NC[C@H]1CCCC[C@H]1O)c1ccc2nc(-c3ccco3)[nH]c2c1	114.7%
Cn1cccc1C(=O)N1CCO[C@@H]2CN(Cc3ccco3)C[C@@H]2C1	74.97%
CC(C)Oc1ncccc1CNC(=O)N1CCC1c1ccccc1 (centres undefined)	-10.96%
COc1ccc(CN2CCCn3cncc3C2)cc1Cn1cncn1	17.87%
CCC[C@H]1CN(CCCO)C[C@@H]1NC(=O)Cn1cc(C)cn1	-8.445%
Cc1nonc1CN(C)Cc1c[nH]nc1-c1ccc(F)cc1F	1.804%
CCN(CC)CCn1cnc(-c2ccccc2)c1-c1cnc(C)s1	-4.484%
CC(C)(C)n1cc(C(=O)N2CCN(Cc3ccccc3F)CC2)cn1	-9.517%
O=c1[nH]cc(N2CCCCC2)c(=O)[nH]1	67.95%
CCc1nc(C2CCCN2Cc2nc(C3CC3)no2)no1 (centres undefined)	-2.971%
CCC(C)NC(=O)Cn1ncc2c1c(C)nn2CC (centres undefined)	78.16%
CNC(=O)C(C)CNC(=O)c1coc(COc2cccc(F)c2F)n1 (centres undefined)	-14.56%
CCC(C)N(Cc1sccc1C)C(=O)c1cnc[nH]1 (centres undefined)	112.1%
Cc1oncc1C(=O)N1CCCc2c(C#N)nn(C)c2C1	10.9%
COC(C)(C)C(=O)N[C@H]1CN(c2ncccc2C(N)=O)C[C@@H]1C(C)C	2.672%
COCCn1c2c(ccc1=O)CCN(C(=O)C1CC=CC1)CC2	102.1%
CNC(=O)c1cc2c(nc1NCC(C)C)CCN(S(=O)(=O)N(C)C)CC2	-14.23%
Cc1ccc2[nH]nc(C(=O)NCC3CCN(Cc4c[nH]cn4)C3)c2c1 (centres undefined)	-10.2%
CN(CCC(O)c1ccccc1)Cc1nc(-c2ccccc2)no1 (centres undefined)	118.9%
Cc1ccc(OCCC(=O)NC2CC(=O)N(C)C2)cc1C (centres undefined)	-10.49%
COCC1CN(Cc2cccnc2)Cc2nnn(CC3CC3)c21.O=C(O)C(F)(F)F.O=C(O)C(F)(F)F (centres undefined)	-2.73%
O=S(=O)(Cc1ccccc1)c1nnc(N2CCCC2)s1	-13.72%
CSC1(CNC(=O)c2ccn(-c3ccccc3F)n2)CCOCC1	-3.806%
CCc1ncc(C(=O)N(C)CC2Cc3ccccc3O2)cn1 (centres undefined)	-1.94%
Cc1ccc(N2CCN(CC3CC3)C3(CCN(C(C)C)CC3)C2=O)cn1.O=C(O)C(F)(F)F	-1.753%
Cc1nc(C)n(CC2CN(CCCc3ccccc3)CCO2)n1 (centres undefined)	-18.17%

Structure (SMILES)	Percent Effect
Cc1ccccc1CN(C)C(=O)CCc1nc(-c2nnc[nH]2)no1	4.436%
CNc1cc(-c2ccncc2)ncn1	104.2%
Cc1nc(CN2CCCC(CCc3ccccc3C(F)(F)F)C2)co1 (centres undefined)	3.253%
COCC(=O)NC(c1ccc(Cl)cc1)C(F)(F)F (centres undefined)	5.635%
COCCO[C@H]1CCN(c2cc(OC)ncn2)[C@H]1Cc1ccncc1	-8.224%
O=C(CCNC(=O)c1ccccc1F)NCCNc1cccnc1	5.027%
Cc1cnc(N2CCC3(CC2)CN(c2ccsc2)C(=O)CO3)nc1.O=C(O)C(F)(F)F	15.19%
CC(=O)N1C[C@@H](c2ccsc2)[C@@H]2CN(Cc3cccc(Cl)c3)CC[C@@H]21	2.234%
COCCN1CCCC1c1ccnc(-c2ccccc2)n1 (centres undefined)	120.2%
COc1ccc(Cl)cc1C(=O)N1CCCC(n2nc(C)nc2C)C1 (centres undefined)	-10.83%
O=C(NCCCOCC1CC1)Nc1cccnc1N1CCOCC1	-4.484%
COC(CNC(=O)CNC(=O)c1ccccc1)c1cccc(Cl)c1 (centres undefined)	-36.87%
Cc1cc(CN2C[C@@H](C)[C@@]3(CCN(CC(=O)N(C)C)C3=O)C2)oc1C.O=C(O)C(F)(F)F	15.48%
COCc1nc(CNC2CCC3(CCNCC3)CC2)no1	-7.512%
O=C1CO[C@@H]2CN(S(=O)(=O)c3ccc(F)cc3)C[C@H]2N1	87.78%
CCOCC(=O)NCC1CCN(Cc2ccsc2)CC1	164%
Cc1cc(CN2CCCC2c2noc(C3CC3)n2)c2ccccc2n1 (centres undefined)	1.295%
CC(c1ccccc1Cl)N1CCN(C(=O)c2ccc(=O)[nH]c2)CC1 (centres undefined)	-13%
Cc1ccc2c(c1)N(C(=O)c1cc[nH]c(=O)c1)CC(C)O2 (centres undefined)	102.6%
Cc1ccc(C(C(=O)N2CC(c3ccccn3)C2)N(C)C)cc1 (centres undefined)	13.16%
CN(C)C(=O)c1cccnc1SCc1ccccc1C#N	100.1%
Cc1cc(CC(=O)NCC(O)c2ccc(OC(F)F)cc2)n[nH]1 (centres undefined)	-1.889%
CC(C)(C)NC(=O)Cn1c(=O)n(Cc2ccco2)c2ncccc21	95.67%
Cc1ccc(C)c(NC(=O)Cc2c(C)nc3c(c2C)c(=O)[nH]n3C)c1	0.2479%
Cl.Cl.O=C([C@@H]1CSCN1)N1CC2(CCNCC2)c2cc(Cl)ccc21	111%
Cc1ocnc1C(=O)N1CCC2(CC1)c1nc[nH]c1CCN2CC(C)C	6.768%

Structure (SMILES)	Percent Effect
Cc1cc(N(C)C)nc(N2CCn3c(nnc3C3CC3)C2)n1	-9.903%
CCOCC1CN(S(C)(=O)=O)Cc2nn(C)cc21 (centres undefined)	-37.27%
Cc1ccc(OCC(C)NS(=O)(=O)N(C)C)cc1 (centres undefined)	-6.618%
CCNc1ccnc(N2Cc3cnn(Cc4ccc(F)cc4)c3C2)n1	-10.41%
CCc1nc2n(n1)CC(NCc1nc(C)c(C)o1)CC2 (centres undefined)	-17.82%
Cc1ccc(CNC(=O)N2CCCC(NS(C)(=O)=O)C2)cc1 (centres undefined)	112.9%
CCC(CNC(=O)c1ccc(F)cc1F)N1CCc2ccccc2C1 (centres undefined)	10.38%
Cn1nc(C#N)c2c1CN(C(=O)c1ccco1)CCC2	-2.9%
CN(Cc1ccco1)[C@@H]1CN(CC2CCOCC2)[C@@H]2CCCO[C@H]12.O=C(O)C(F)(F)F.O=C(O)C(F)(F)F	6.763%
Cc1ccsc1[C@@H]1CCN(C(=O)c2ccc(-c3cc[nH]n3)cc2)C[C@H]1O	-2.8%
COc1ccc2cc(CNc3c(C)nn(C(C)C)c3C)ccc2c1	-4.986%
COCC(=O)N1CCC(C(=O)N(C)C(C)c2ccon2)CC1 (centres undefined)	2.013%
CN(Cc1cccs1)C(=O)CN1CCCC(Cn2cncn2)C1 (centres undefined)	104.7%
CC(=O)NC[C@]1(O)CCN(C(=O)c2ccc3c(c2)CCC3)C[C@H]1O	101.7%
Cc1nc(O)cc(C2CCCN(C(=O)CN(C)c3ccccc3)C2)n1 (centres undefined)	1.624%
CCN(CC)S(=O)(=O)N(C)Cc1ccc2c(c1)OCCO2	104.5%
O=C1CC(NCc2cnc(C3CCCCC3)nc2)CN1c1ccccc1 (centres undefined)	-13.32%
O=C(c1ccc2nccnc2c1)N1CCN(CCO)[C@@H]2CS(=O)(=O)C[C@@H]21	-5.397%
Cc1ccsc1CNC(=O)c1ccc(N2CCNC2=O)cc1	1.647%
O=C(COc1ccccc1C(F)(F)F)NCCNC(=O)c1ccccc1	-6.371%
CC(C)COC(C)C(=O)NCc1ccc(-n2cncn2)nc1 (centres undefined)	-8.308%
Cc1nn(C)c(C)c1-c1ccnc(N(C)Cc2nc(C(C)C)no2)n1	-10.91%
CCc1ncc2c(n1)CN(Cc1cn3ccsc3n1)CC2	20.43%
CC1=CC(C)(C)N(CN2C(=O)c3ccccc3C2=O)c2ccc(C)cc21	-18.46%
Cc1nc(C(C)C)ncc1C(=O)N1CCC(c2ccccc2C(=O)O)C1 (centres undefined)	-21.75%
O=c1[nH]ccc2cc(-c3cc(O)cc(CCC4CCCCN4)c3)ccc12 (centres undefined)	-30.56%
